Laboratory results as given in PubChem BioAssay (NCI).
The panel holds about 79,000 compounds, 15% with a hit somewhere; the sample as a whole holds those more often. Activity calls are given as the source filed them. No stated cut-off is given here; in the data, active means growth inhibition above about 70%; inactive means the rest.

Assay: NCI Yeast Anticancer Drug Screen. Data for the mgt1 strain (AID 153)
Conditions: S. cerevisiae mgt1 mutant growth inhibition, active compounds read high
Description: Growth inhibition of yeast strains with defined genetic alterations is measured as a screen for potential anti-cancer activity. Selected strains with alterations in DNA damage repair or cell cycle control were exposed to compounds and growth inhibition was measured relative to vehicle treated controls. The strain used in this assay is mgt1

Measured: growth inhibition

Cn1c(-c2ccc(/C=N\N3CCN(/N=C/c4ccc(-c5c[n+]6ccccc6n5C)cc4)CC3)cc2)c[n+]2ccccc12
active: at 100.0 µM 91%
inactive: at 1.2 µM -30% | at 3.7 µM -10% | at 11.0 µM -27% | at 33.0 µM 38%

CC1=CC(=C(c2ccc(N)cc2)c2ccc(N)cc2)C=CC1=N
inactive: at 1.2 µM -9% | at 3.7 µM 1% | at 11.0 µM -8% | at 33.0 µM 4%
active: at 100.0 µM 76%

NC1=NNC2(C(N)=N1)c1ccccc1-c1ccccc12
active: at 100.0 µM 98%
inactive: at 1.2 µM 12% | at 3.7 µM 6% | at 11.0 µM 3% | at 33.0 µM 30%

Clc1ccc2c(c1)N(CCCN1CCCC13CCCCC3)c1ccccc1S2
inactive: at 1.2 µM 2% | at 3.7 µM -1% | at 11.0 µM 3% | at 33.0 µM -2% | at 100.0 µM -2%

Nc1cc(N)c(N=Nc2cccc3c(S(=O)(=O)O)cccc23)cc1N=Nc1cc([N+](=O)[O-])ccc1O
inactive: at 1.2 µM -19% | at 3.7 µM 8% | at 11.0 µM 9% | at 33.0 µM 12% | at 100.0 µM 65%

CC(C)(CCCCC(C)(C)[N+](C)(C)C)[N+](C)(C)C
inactive: at 1.2 µM -4% | at 3.7 µM -3% | at 11.0 µM -4% | at 33.0 µM -16% | at 100.0 µM -2%

CN(C)Cc1cc(N=Nc2ccc(Cl)cc2)ccc1OC(=O)c1ccccc1
inactive: at 1.2 µM 0% | at 3.7 µM 1% | at 11.0 µM 5% | at 33.0 µM 48%
active: at 100.0 µM 82%

c1ccc2[nH]c(-c3cscn3)nc2c1
inactive: at 1.2 µM -2% | at 3.7 µM -2% | at 11.0 µM -5% | at 33.0 µM -5% | at 100.0 µM -7%
